Structures are written as SMILES. Out of some 68,000 compounds screened, about 2,700 (4%) showed an effect of 50% or more. For the sample, strong results were picked, then their nearest neighbours and some compounds at random.

This assay relates to Plasmodium berghei. As to the kind of experiment: Screen against P. berghei liver stage (PbLuc), transformed with Luciferase, at 2uM. The format is functional, HepG2. The note with it: tested at 2 uM.
As to `CO[C@H]1CN(C(=O)c2cn3cc(C)ccc3n2)CC[C@@]12CCCO2`, the INHIBITION is given as 80.88%.

Consider `O=C(c1ccc(O)nc1)N1CCN(C(=O)c2ccc(F)cc2F)CC1`, for which the INHIBITION was 19.06%.

For `CC(=O)N1CC2(CCNCC2)c2cc(Cl)ccc21`, the INHIBITION came out at 62.25%.

For the molecule `CN(C)c1ncccc1CNC(=O)NCc1ccco1`, the INHIBITION turned out to be 37.15%.

For the molecule `CCc1cc(CNC(=O)N(C2CC2)C(C)c2ccco2)on1` (centres undefined), the INHIBITION was -27.89%.

Take `C[S+]([O-])CCNC(=O)Nc1cc(F)ccc1-n1cccn1` (centres undefined): the INHIBITION was found to be 58.14%.

`CCCc1cnc(C)nc1NCCc1nc(C)cc(=O)[nH]1`: the INHIBITION amounted to 20.14%.

Regarding `COc1ccccc1-c1cc(NC(=O)CCS(=O)(=O)C2CCCC2)[nH]n1`, the INHIBITION is -43.66%.

In the case of `O=C(NCCN1CCCC1)Nc1cc(C(=O)N2CCOCC2)ccc1Cl`, the INHIBITION worked out at 19.81%.

In the case of `O=C([C@@H]1CCO[C@@H]2CCN(Cc3cccs3)C[C@H]21)N1CCCCO1`, the INHIBITION is 27.44%.

Consider `CCc1nnc(CSc2ccccn2)o1`, for which the INHIBITION came out at -9.88%.

On to `Cc1nnc(CN(C)CCOc2cccc(Cl)c2)o1`, for which the INHIBITION worked out at 70.83%.

For the molecule `O=C(NCc1cccnc1)c1nc2c(s1)CCCN2C(=O)C1CC1`, the INHIBITION is 26.76%.

In the case of `O=C(NCC1CCC(c2nnc(-c3cccnc3)o2)CC1)C1CC1` (centres undefined), the INHIBITION is 43.77%.

With `O=C(NCc1ccnc(OCC(F)(F)F)c1)NCC1CCOC1` (centres undefined), the INHIBITION was -3.72%.

As for `Cc1ncc(CNC(=O)N(C)C2CCN(c3ccccc3)C2=O)s1` (centres undefined), the INHIBITION turned out to be -16.12%.

As for `CN(C)C(=O)N1Cc2nnn(C)c2C(COCc2cccnc2)C1` (centres undefined), the INHIBITION is given as -16.25%.

With `O=C(Cc1ccccc1Cl)NCCN1CCC(c2cccs2)CC1`, the INHIBITION is reported as 28.43%.

With `CCCN(Cc1ccccc1O)S(=O)(=O)C(C)CC` (centres undefined), the INHIBITION is recorded as 17.48%.

Consider `Cn1ccnc1N1CCN(C(=O)Cc2ccc(Cl)cc2)CC1`, for which the INHIBITION is 29.05%.

For `CN1CCCC2(CCN(S(=O)(=O)c3c(Cl)nc4sccn34)C2)C1=O` (centres undefined), the INHIBITION was 66.11%.

On to `Cc1ccc2c(c1)C(=O)NCC1(CCN(C(=O)c3csc(C)c3)CC1)O2`, for which the INHIBITION turned out to be 38.75%.

Take `Cc1nc(N2CCCC2)nc2c1CCN(C(=O)CC1CCCC1)CC2`: the INHIBITION came to 1.33%.

With `CCN(CC)c1ccc(NC(=O)NC(C)Cn2cccn2)cn1` (centres undefined), the INHIBITION worked out at 52.3%.

Consider `CC1CN(C)c2ccccc2CN1C(=O)NCc1ccon1` (centres undefined), for which the INHIBITION was 16.79%.

For `Cc1ccc(CNCC2Cn3nnc(-c4cccc(F)c4)c3CO2)o1` (centres undefined), the INHIBITION is listed as -17.26%.

Turning to `CN(Cc1ccc2c(c1)OCO2)C(=O)NCCc1cnn(C)c1`, the INHIBITION amounted to -0.12%.

As to `Cc1nn(CCO)c(C)c1CN1CCN(C2CCCCC2)C(=O)C1`, the INHIBITION stood at 57.21%.

With `Cc1ccsc1C(=O)NC1CCS(=O)(=O)c2ccccc21` (centres undefined), the INHIBITION is reported as -15.77%.

With `CS(=O)(=O)Cc1ccc(Cl)c(NCc2noc(C3CC3)n2)c1`, the INHIBITION is recorded as -22.2%.

Turning to `COc1cc(Cl)c(NC(=O)NCCn2cccc2)cc1OC`, the INHIBITION was found to be -23.44%.

Regarding `CCCC1(CO)CCCN(C(=O)CCCn2nc(C)cc2C)C1` (centres undefined), the INHIBITION was 1.1%.

For the molecule `Cn1c(CCNC(=O)C2CCCN(C3CCOCC3)C2)n[nH]c1=O` (centres undefined), the INHIBITION is on record as -36.65%.

As to `Cc1nc(N2CCN(S(C)(=O)=O)CC2)cc(-n2cnc(C)c2C)n1`, the INHIBITION is 43.32%.

For the molecule `CCOc1c(Br)cc(CNCCc2nnc3n2CCCCC3)cc1OC`, the INHIBITION is on record as 23.16%.

For the molecule `O=C1NCCN1C1CCN(Cc2nc(-c3ccccc3)no2)CC1`, the INHIBITION is given as 64.16%.

As for `COCCNC(=O)CSCc1nc(O)c2cc(C(C)C)sc2n1`, the INHIBITION is recorded as -43.28%.

On to `Cc1ccccc1[C@@H]1CN(C(=O)c2ccc3[nH]nnc3c2)C[C@H]1C(=O)O`, for which the INHIBITION is recorded as -45.64%.

As for `CC(C)c1ccc(S(=O)(=O)Cc2nc(N)nc(N(C)C)n2)cc1`, the INHIBITION is -25.72%.

`COC(=O)CC(NC(=O)CCn1cccn1)c1ccc(C)cc1` (centres undefined): the INHIBITION was found to be 60.13%.

`CN(C)c1cc(CNc2cncc(-n3cccn3)n2)ccn1`: the INHIBITION was -15.92%.

Regarding `O=C(O)c1ccc(CC2CCN(Cc3ccc(-c4cc[nH]n4)o3)C2)cc1` (centres undefined), the INHIBITION was 16.93%.

Regarding `CC(C)c1noc(CS(=O)(=O)CC(=O)NCc2cccs2)n1`, the INHIBITION is on record as 20.74%.

On to `Cn1cc(S(=O)(=O)Nc2ccc3[nH]c(C4CCC4)nc3c2)cn1`, for which the INHIBITION is 48.21%.

As to `CN(C)CC1(O)CCCN(c2nc(-c3ccccc3)no2)CC1` (centres undefined), the INHIBITION is reported as 76.6%.

Take `Fc1ccc(-c2noc3c2CN(CC2CC2)CC3)cc1F`: the INHIBITION is listed as 21.49%.

Regarding `Cc1nn(C)c(N(C)C)c1CNC(C)COc1cccc(F)c1` (centres undefined), the INHIBITION is recorded as 34.83%.

For the molecule `CC(NC(=O)c1cccc(CCC(C)(C)O)c1)c1nnc(N)s1` (centres undefined), the INHIBITION is 18.84%.

Take `c1cnc(N2CCOCC3(CN(Cc4nccs4)CCO3)C2)nc1` (centres undefined): the INHIBITION worked out at 14.39%.

Turning to `CCC1CN(CC(=O)N2CCC2)CCN1CCOC` (centres undefined), the INHIBITION was 24.15%.

With `CC(C)(C)Oc1ccc(NCC(=O)NCc2ccco2)cc1`, the INHIBITION was -62.92%.

Take `N#Cc1cccc(CS(=O)(=O)NC(Cc2ccccc2)C(N)=O)c1` (centres undefined): the INHIBITION is listed as 18.29%.

Consider `CCc1cnc(N2CC[C@H]3[C@@H]2CCC(=O)N3CC2CCOCC2)nc1`, for which the INHIBITION is recorded as 8.37%.

In the case of `CCC(=O)NCC(=O)NCC(C)(C)c1cccc(Br)c1`, the INHIBITION was 15.2%.

As to `CC(C)[C@@H]1CN(CC(=O)NCc2ccco2)C[C@H]1NS(=O)(=O)N(C)C`, the INHIBITION is -30.53%.

Regarding `CCC(C)N(Cc1ccsc1)C(=O)c1ccc(CO)cc1` (centres undefined), the INHIBITION worked out at 52.98%.

In the case of `CN(CCCc1ccccc1)C(=O)c1cn2c(n1)CNCC2`, the INHIBITION amounted to -12.28%.

`CC(=O)NCCC1CCCCN1S(=O)(=O)c1cccc(Cl)c1` (centres undefined): the INHIBITION is listed as -12.13%.

Take `CN1CCc2nc(C3CCCN(S(=O)(=O)c4ccccc4)C3)ncc2C1` (centres undefined): the INHIBITION is listed as 64.55%.

Regarding `Cc1noc(C2CCCN(C(=O)c3ccc(Br)o3)C2)n1` (centres undefined), the INHIBITION came to 3.9%.

Consider `N#Cc1cc(F)ccc1NCc1ccc(Cn2cncn2)cc1`, for which the INHIBITION stood at 53.99%.

Turning to `CC(C)c1nn(C)c(N(C)C)c1CNCC(O)c1ccccc1` (centres undefined), the INHIBITION is recorded as 35.65%.

Take `CCc1ccccc1CN1CCn2nc(CNC(C)=O)cc2C1`: the INHIBITION came out at -31.66%.

Turning to `CSCC(=O)N(C)Cc1ccc(N(C)C)cc1`, the INHIBITION is on record as -20.68%.

On to `COc1ccccc1C1(CNc2ccc(C(=O)N(C)C)cn2)CC1`, for which the INHIBITION stood at 50.61%.

For the molecule `CCC(=O)N1CCc2nc(N3CCOCC3)nc(N(C)C)c2CC1`, the INHIBITION came out at 54.62%.

For the molecule `Cc1nccn1CC1CCCN1S(=O)(=O)Cc1ccon1` (centres undefined), the INHIBITION came to 60.31%.

In the case of `Cc1ccc(CN2CC[C@H]3[C@H](CO[C@H]3CN(C)C)C2)o1`, the INHIBITION worked out at -0.69%.

For `COc1ccc(NC(=O)CN2CCS(=O)(=O)CC2)cn1`, the INHIBITION was -9.39%.

As for `Cc1nc(C2CCCN(C(=O)c3c(C)nn4cccnc34)C2)no1` (centres undefined), the INHIBITION was -1.02%.

`COCCCN1CC2(CCN(Cc3ncc[nH]3)CC2)CC1=O`: the INHIBITION is 25.13%.

As for `CCn1c(Cn2cncn2)nnc1C1CCN(CC2[C@H]3CNC[C@@H]23)CC1` (some centres undefined), the INHIBITION is listed as -11.68%.

As to `COc1ncccc1CNC(=O)NCCNS(C)(=O)=O`, the INHIBITION is 6.3%.

For `O=c1ccc2c([nH]1)CCN(S(=O)(=O)c1ccc3c(c1)OCCO3)C2`, the INHIBITION was 14.45%.

Values taken from ChEMBL document CHEMBL4513216, “Probing the Open Global Health Chemical Diversity Library for Multistage-Active Starting Points for Next-Generation Antimalarials” (ACS Infect Dis, 2020).
